Test results published in PubChem BioAssay AID1159580 (chemical genetic matrix, 2015).
Out of some 5,500 compounds screened, about 2,000 (36%) were called active. About 18% were inconclusive and are not listed. Cut-off read from the data, not from the text of the source: active = normalized growth mostly below about 0.91 (no sharp cut-off); inconclusive = no clear call, values can overlap the other calls; inactive = mostly above about 0.92. Some of the results follow.

Test: chemical genetic growth profiling, strain panel (AID 1159580);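 note: tested at 20 µM; growth read once vehicle control cultures reached saturation at 30 °C; 1 = growth at the plate median or of vehicle wells; lower values mean less growth of the strain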
Conditions: growth OD

Measured: normalized growth

N[C@@H](Cc1ccc(O)c(O)c1)C(=O)O
inactive: S. cerevisiae deletion strains, locus YJR075W, strain HOC1, stronger effect = lower value 1 | S. cerevisiae deletion strains, locus YKL009W, strain mrt4, stronger effect = lower value 0.961 | S. cerevisiae deletion strains, locus YKL068W, stronger effect = lower value 0.979 | S. cerevisiae deletion strains, locus YKL085W, strain MDH1 (second series), stronger effect = lower value 1 | S. cerevisiae deletion strains, locus YKL085W, strain MDH1, stronger effect = lower value 1 | S. cerevisiae deletion strains, locus YKL160W, strain elf1, stronger effect = lower value 1.01 | S. cerevisiae deletion strains, locus YKL190W, strain CNB1, stronger effect = lower value 0.964 | S. cerevisiae deletion strains, locus YKR001C, strain vps1, stronger effect = lower value 1 | S. cerevisiae deletion strains, locus YKR026C, strain gcn3, stronger effect = lower value 0.989 | S. cerevisiae deletion strains, locus YKR091W, strain srl3, stronger effect = lower value 0.998 | S. cerevisiae deletion strains, locus YLL001W, strain dnm1, stronger effect = lower value 0.983 | S. cerevisiae deletion strains, locus YLL026W, stronger effect = lower value 0.995 | S. cerevisiae deletion strains, locus YLL041C, strain sdh2, stronger effect = lower value 1 | S. cerevisiae deletion strains, locus YLR027C, strain aat2, stronger effect = lower value 1.01 | S. cerevisiae deletion strains, locus YLR039C, strain RIC1, stronger effect = lower value 0.91 | S. cerevisiae deletion strains, locus YLR058C, strain SHM2, stronger effect = lower value 0.996 | S. cerevisiae deletion strains, locus YLR102C, strain apc9, stronger effect = lower value 0.991 | S. cerevisiae deletion strains, locus YLR113W, strain HOG1, stronger effect = lower value 0.93 | S. cerevisiae deletion strains, locus YLR221C, strain rsa3, stronger effect = lower value 0.999 | S. cerevisiae deletion strains, locus YLR258W, strain gsy2, stronger effect = lower value 0.985 | S. cerevisiae deletion strains, locus YLR262C, strain YPT6 (second series), stronger effect = lower value 1.01 | S. cerevisiae deletion strains, locus YLR262C, strain YPT6, stronger effect = lower value 0.898 | S. cerevisiae deletion strains, locus YLR268W, strain sec22, stronger effect = lower value 1 | S. cerevisiae deletion strains, locus YLR320W, strain mms22, stronger effect = lower value 1.01 | S. cerevisiae deletion strains, locus YLR330W, strain CHS5, stronger effect = lower value 0.987 | S. cerevisiae deletion strains, locus YLR342W, strain FKS1 (second series), stronger effect = lower value 0.949 | S. cerevisiae deletion strains, locus YLR342W, strain FKS1, stronger effect = lower value 1.01 | S. cerevisiae deletion strains, locus YLR357W, strain rsc2, stronger effect = lower value 0.975 | S. cerevisiae deletion strains, locus YLR370C, strain arc18, stronger effect = lower value 1 | S. cerevisiae deletion strains, locus YLR371W, strain rom2, stronger effect = lower value 0.975 | S. cerevisiae deletion strains, locus YLR384C, strain iki3, stronger effect = lower value 1 | S. cerevisiae deletion strains, locus YLR418C, strain cdc73, stronger effect = lower value 1.04 | S. cerevisiae deletion strains, locus YML016C, strain PPZ1, stronger effect = lower value 0.991 | S. cerevisiae deletion strains, locus YML032C, strain rad52, stronger effect = lower value 0.991 | S. cerevisiae deletion strains, locus YML120C, strain ndi1, stronger effect = lower value 1 | S. cerevisiae deletion strains, locus YML124C, strain tub3, stronger effect = lower value 0.996 | S. cerevisiae deletion strains, locus YMR058W, strain fet3, stronger effect = lower value 0.993 | S. cerevisiae deletion strains, locus YMR078C, strain ctf18, stronger effect = lower value 0.995 | S. cerevisiae deletion strains, locus YMR125W, strain sto1, stronger effect = lower value 0.976 | S. cerevisiae deletion strains, locus YMR129W, stronger effect = lower value 0.986 | S. cerevisiae deletion strains, locus YMR205C, strain PFK2, stronger effect = lower value 0.982 | S. cerevisiae deletion strains, locus YMR223W, strain ubp8, stronger effect = lower value 1.01 | S. cerevisiae deletion strains, locus YMR231W, strain pep5, stronger effect = lower value 0.992 | S. cerevisiae deletion strains, locus YMR263W, strain SAP30, stronger effect = lower value 0.982 | S. cerevisiae deletion strains, locus YMR307W, strain GAS1, stronger effect = lower value 0.921 | S. cerevisiae deletion strains, locus YNL067W, strain RPL9B, stronger effect = lower value 0.982 | S. cerevisiae deletion strains, locus YNL071W, strain lat1, stronger effect = lower value 1.02 | S. cerevisiae deletion strains, locus YNL128W, strain TEP1, stronger effect = lower value 0.954 | S. cerevisiae deletion strains, locus YNL153C, strain GIM3, stronger effect = lower value 0.991 | S. cerevisiae deletion strains, locus YNL183C, strain NPR1, stronger effect = lower value 0.923 | S. cerevisiae deletion strains, locus YNL209W, strain ssb2, stronger effect = lower value 1.01 | S. cerevisiae deletion strains, locus YNL233W, strain BNI4, stronger effect = lower value 1 | S. cerevisiae deletion strains, locus YNL248C, strain rpa49, stronger effect = lower value 0.99 | S. cerevisiae deletion strains, locus YNL250W, strain rad50, stronger effect = lower value 0.98 | S. cerevisiae deletion strains, locus YNL271C, strain bni1, stronger effect = lower value 0.987 | S. cerevisiae deletion strains, locus YNL298W, strain CLA4, stronger effect = lower value 0.995 | S. cerevisiae deletion strains, locus YNL307C, strain MCK1, stronger effect = lower value 1 | S. cerevisiae deletion strains, locus YNL322C, strain KRE1 (second series), stronger effect = lower value 0.99 | S. cerevisiae deletion strains, locus YNL322C, strain KRE1, stronger effect = lower value 0.989 | S. cerevisiae deletion strains, locus YNR049C, strain mso1, stronger effect = lower value 1 | S. cerevisiae deletion strains, locus YNR052C, strain pop2, stronger effect = lower value 1 | S. cerevisiae deletion strains, locus YOL006C, strain TOP1, stronger effect = lower value 0.753 | S. cerevisiae deletion strains, locus YOL012C, strain htz1 0.813 | S. cerevisiae deletion strains, locus YOL147C, strain pex11, stronger effect = lower value 1 | S. cerevisiae deletion strains, locus YOR001W, strain rrp6, stronger effect = lower value 0.996 | S. cerevisiae deletion strains, locus YOR061W, strain CKA2, stronger effect = lower value 0.992 | S. cerevisiae deletion strains, locus YOR069W, strain VPS5, stronger effect = lower value 1 | S. cerevisiae deletion strains, locus YOR070C, strain gyp1, stronger effect = lower value 0.998 | S. cerevisiae deletion strains, locus YOR080W, strain dia2, stronger effect = lower value 0.993 | S. cerevisiae deletion strains, locus YOR083W, strain WHI5, stronger effect = lower value 1.01 | S. cerevisiae deletion strains, locus YOR106W, strain vam3, stronger effect = lower value 0.996 | S. cerevisiae deletion strains, locus YOR136W, strain idh2, stronger effect = lower value 1 | S. cerevisiae deletion strains, locus YOR144C, strain elg1, stronger effect = lower value 0.996 | S. cerevisiae deletion strains, locus YOR184W, strain ser1, stronger effect = lower value 0.982 | S. cerevisiae deletion strains, locus YOR231W, strain MKK1, stronger effect = lower value 0.942 | S. cerevisiae deletion strains, locus YOR265W, strain rbl2, stronger effect = lower value 0.998 | S. cerevisiae deletion strains, locus YOR270C, strain vph1, stronger effect = lower value 1.02 | S. cerevisiae deletion strains, locus YOR290C, strain snf2, stronger effect = lower value 0.933 | S. cerevisiae deletion strains, locus YOR316C, strain cot1, stronger effect = lower value 0.995 | S. cerevisiae deletion strains, locus YPL051W, strain arl3, stronger effect = lower value 0.994 | S. cerevisiae deletion strains, locus YPL055C, strain LGE1, stronger effect = lower value 0.92 | S. cerevisiae deletion strains, locus YPL078C, strain atp4, stronger effect = lower value 1.01 | S. cerevisiae deletion strains, locus YPL106C, strain sse1, stronger effect = lower value 0.96 | S. cerevisiae deletion strains, locus YPL240C, strain hsp82, stronger effect = lower value 0.995 | S. cerevisiae deletion strains, locus YPL241C, strain CIN2, stronger effect = lower value 0.987 | S. cerevisiae deletion strains, locus YPL256C, strain CLN2, stronger effect = lower value 0.929 | S. cerevisiae deletion strains, locus YPR119W, strain clb2, stronger effect = lower value 1 | S. cerevisiae deletion strains, locus YPR141C, strain kar3, stronger effect = lower value 0.98 | S. cerevisiae deletion strains, locus YPR163C, strain tif3, stronger effect = lower value 1.01 | S. cerevisiae deletion strains, locus YPR167C, strain met16, stronger effect = lower value 1.01 | S. cerevisiae deletion strains, strain wtn01, stronger effect = lower value 1.01 | S. cerevisiae strains, strain wild type, stronger effect = lower value 0.955
